Assay [1] can be described thus: qHTS of pediatric cancer cell lines to identify multiple opportunities for drug repurposing: Primary screen for DAOY cells (AID 1347090). Note: nearly all actives have a fitted effect of over 55% in size. Put shortly: (§1)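 Cell viability, CellTiter-Glo luminescence; 500-1,000 cells/well, 8- or 11-point titration, 48 h compound exposure at 37 degrees C, 5% CO2. Controls: DMSO neutral, bortezomib 2.3 µM final as positive.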
In general terms: qHTS replaces the single test concentration by a dilution series.

The nature of assay [2]: qHTS of pediatric cancer cell lines to identify multiple opportunities for drug repurposing: Primary screen for SJ-GBM2 cells (AID 1347091). Put shortly: as §1
Assay [3] in a line: qHTS of pediatric cancer cell lines to identify multiple opportunities for drug repurposing: Primary screen for A673 cells (AID 1347092). Note: nearly all actives have a fitted effect of over 45% in size. Put shortly: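 Titration-based qHTS on A673 cells: MIPE compounds spanned 11 points (0.78 nM to 46 µM final), NPC compounds 8 points (0.59 nM to 46 µM final). Viability after 48 h was measured by ATP luminescence.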
Assay [4] can be described thus: qHTS of pediatric cancer cell lines to identify multiple opportunities for drug repurposing: Primary screen for SK-N-MC cells (AID 1347093). Put shortly:
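Metabolically active cells were quantified by ATP-dependent luminescence (CellTiter-Glo, 15 min at room temperature) following 48 h treatment. Cells had been plated at 500-1,000 per well and settled for 5 h beforehand.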

Assay [5] is described as follows: qHTS of pediatric cancer cell lines to identify multiple opportunities for drug repurposing: Primary screen for BT-37 cells (AID 1347094). Put shortly:
(§2)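 Viability was measured as metabolically active cells after 48 hours of treatment, read by CellTiter-Glo luminescence. Compounds were tested at multiple final concentrations, giving concentration-response curves.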

Assay [6] in a line: qHTS of pediatric cancer cell lines to identify multiple opportunities for drug repurposing: Primary screen for NB-EBc1 cells (AID 1347095). Put shortly: as §2
Assay [7] can be described thus: qHTS of pediatric cancer cell lines to identify multiple opportunities for drug repurposing: Primary screen for U-2 OS cells (AID 1347096). Note: nearly all actives have a fitted effect of over 50% in size. Put shortly: (§3)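 Cells (500-1,000/well) rested 5 h, then received compounds for 48 h; metabolically active cells were measured by CellTiter-Glo luminescence. Final concentrations spanned up to 46 µM (MIPE, 11-point) or 0.59 nM-46 µM (NPC, 8-point) in primary screens, 11-point in follow-ups.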

The nature of assay [8]: qHTS of pediatric cancer cell lines to identify multiple opportunities for drug repurposing: Primary screen for Saos-2 cells (AID 1347097). Note: nearly all actives have a fitted effect of over 40% in size. Put shortly: as §2
Assay [9] is described as follows: qHTS of pediatric cancer cell lines to identify multiple opportunities for drug repurposing: Primary screen for SK-N-SH cells (AID 1347098). Note: nearly all actives have a fitted effect of over 65% in size. Put shortly: as §3
Assay [10] can be described thus: qHTS of pediatric cancer cell lines to identify multiple opportunities for drug repurposing: Primary screen for NB1643 cells (AID 1347099). Note: nearly all actives have a fitted effect of over 50% in size. In a few lines: as §2
Assay [11] is described as follows: qHTS of pediatric cancer cell lines to identify multiple opportunities for drug repurposing: Primary screen for LAN-5 cells (AID 1347100). In a few lines:
as §3

Assay [12] is described as follows: qHTS of pediatric cancer cell lines to identify multiple opportunities for drug repurposing: Primary screen for BT-12 cells (AID 1347101). Note: nearly all actives have a fitted effect of over 25% in size. In a few lines:
as §3

The nature of assay [13]: qHTS of pediatric cancer cell lines to identify multiple opportunities for drug repurposing: Primary screen for Rh18 cells (AID 1347102). Note: nearly all actives have a fitted effect of over 65% in size. In a few lines:
as §3

A short description of assay [14]: qHTS of pediatric cancer cell lines to identify multiple opportunities for drug repurposing: Primary screen for OHS-50 cells (AID 1347103). Note: nearly all actives have a fitted effect of over 40% in size. In a few lines: as §3
The nature of assay [15]: qHTS of pediatric cancer cell lines to identify multiple opportunities for drug repurposing: Primary screen for RD cells (AID 1347104). Note: nearly all actives have a fitted effect of over 55% in size. Put shortly: as §2
Assay [16] can be described thus: qHTS of pediatric cancer cell lines to identify multiple opportunities for drug repurposing: Primary screen for TC32 cells (AID 1347089). Note: nearly all actives have a fitted effect of over 60% in size. In a few lines: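 A viability screen of TC32 cells was run over 48 h, with primary MIPE doses spanning 0.78 nM–46 µM and NPC doses 0.59 nM–46 µM. ATP luminescence (CellTiter-Glo) served as the read-out.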

Inconclusive results are not listed. Activity calls are given as the source filed them. Calls come from the whole dose curve; as a rule, active = well fitted curve in the direction sought with a large enough effect; inconclusive = small, poorly fitted or top-dose-only effect, or another doubt; inactive = no such curve, though single readings can be large; an effect the other way counts as inactive or inconclusive.
Potency is the fitted concentration of half-maximal effect.

As for `COC(=O)Nc1ccc(-c2nc(N3CCOCC3)c3cnn(C4CCN(Cc5cccnc5)CC4)c3n2)cc1`, the Potency in [1] is 4.69 µM (active); in assay [2], 0.743 µM (active); in assay [3], 4.69 µM (active); in assay [4] it was 0.0469 µM (active); in assay [5] it was 0.544 µM (active); in assay [6], 1.18 µM (active). Further, the Potency in [8] was 0.833 µM (active); in assay [9], 21.5 µM (active); in [11], 14.8 µM (active); in [12] it was 1.09 µM (active); in [13] it was 0.935 µM (active); in [14], 0.109 µM (active). Further, the Potency in [15] is 1.32 µM (active). Also, the Potency entry in [7] and in assay [10] was “inactive” in each case.
For the compound `O=C(c1ccc(Nc2nccc(-c3cc4ccccc4s3)n2)cc1)N1CCC(N2CCCC2)CC1`, the Potency in assay [1] was 23.5 µM (active); in [2], 13.2 µM (active); in assay [3], 7.43 µM (active); in assay [4], 5.26 µM (active); in [5], 24.3 µM (active); in assay [6], 23.5 µM (active). Also, the Potency was 23.5 µM (active) in assay [7]; 16.6 µM (active) in assay [8]; 19.2 µM (active) in assay [9]; 11.8 µM (active) in assay [10]; 11.8 µM (active) in assay [11]; 27.3 µM (active) in assay [12]. Besides, the Potency in assay [13] is 14.8 µM (active); in [14] it was 7.69 µM (active); in [15], 10.5 µM (active).
With `CC(=O)OCC(=O)[C@@]1(O)[C@H](C)C[C@H]2[C@@H]3C=C(C)C4=Cc5c(cnn5-c5ccccc5)C[C@]4(C)[C@@H]3[C@@H](O)C[C@@]21C`, the Potency is 11.8 µM (active) in assay [1]; 5.26 µM (active) in assay [2]; 2.96 µM (active) in assay [3]; 1.18 µM (active) in [4]; 19.3 µM (active) in [5]; 3.72 µM (active) in assay [6]. The Potency in assay [7] was 18.7 µM (active); in [8], 18.7 µM (active); in assay [10] it was 13.2 µM (active); in [12] it was 21.7 µM (active); in assay [13] it was 13.2 µM (active); in assay [14], 19.3 µM (active). Besides, in assay [15], the Potency is 16.6 µM (active). Moreover, the Potency entry in [9] is “inactive”.
As to `C[C@@H](Oc1cc(-c2cnn(C3CCNCC3)c2)cnc1N)c1c(Cl)ccc(F)c1Cl`, the Potency in assay [16] is 20.8 µM (active); in [2], 0.0743 µM (active); in assay [3], 14.8 µM (active); in [6], 9.35 µM (active); in assay [8], 9.35 µM (active); in assay [9], 19.2 µM (active). The Potency is 3.72 µM (active) in [10]; 24.3 µM (active) in [12]; 16.6 µM (active) in [13]; 2.43 µM (active) in assay [14]; 16.6 µM (active) in assay [15].
`O=C(Nc1ncc(-c2cc(C(F)F)nn2-c2c(Cl)cccc2Cl)s1)C1CC1`: the Potency was 1.31 µM (active) in assay [16]; 0.332 µM (active) in assay [2]; 0.296 µM (active) in [3]; 0.863 µM (active) in assay [5]; 0.296 µM (active) in assay [6]; 1.87 µM (active) in assay [7]. Moreover, the Potency in assay [8] was 0.209 µM (active); in assay [9], 0.482 µM (active); in [10] it was 3.32 µM (active); in assay [11], 0.332 µM (active); in assay [12] it was 0.968 µM (active); in assay [14], 0.432 µM (active).
As to `COc1cc(C(C)C)c2c(c1)S(=O)(=O)N(COc1cc(=O)n3cccc(OCCN4CCCCC4)c3n1)C2=O`, the Potency entry in assay [16], in assay [7] and in [12] was “inactive” throughout. The Potency was 26.4 µM (active) in [2]; 7.43 µM (active) in assay [3]; 3.72 µM (active) in assay [4]; 26.4 µM (active) in assay [8]; 13.2 µM (active) in assay [10]; 20.9 µM (active) in assay [15].
Consider `Cc1ccc(NC(=O)C2(c3ccc4c(c3)OC(F)(F)O4)CC2)nc1-c1cccc(C(=O)O)c1`, for which the Potency in [1] was 0.469 µM (active); in assay [2], 0.0372 µM (active); in [3], 0.059 µM (active); in assay [4], 0.0469 µM (active); in [5] it was 0.0385 µM (active); in [6], 0.0662 µM (active). For the same compound, the Potency is 0.59 µM (active) in [7]; 0.148 µM (active) in [8]; 0.136 µM (active) in [9]; 0.0332 µM (active) in [10]; 0.122 µM (active) in assay [12]; 0.833 µM (active) in [13]. In addition, the Potency in assay [14] is 0.0544 µM (active); in [15], 0.0743 µM (active).
In the case of `Cc1coc2c1C(=O)C(=O)c1c-2ccc2c1CCCC2(C)C`, the Potency entry in assay [16], in assay [7] and in assay [9] was “inactive” in each case. Also, the Potency was 5.9 µM (active) in assay [2]; 8.33 µM (active) in [4]; 21.7 µM (active) in assay [5]; 1.66 µM (active) in assay [8]; 21.7 µM (active) in assay [12].
In the case of `C=CCn1c(=O)c2cnc(Nc3ccc(N4CCN(C)CC4)cc3)nc2n1-c1cccc(C(C)(C)O)n1`, the Potency was 0.372 µM (active) in [1]; 0.166 µM (active) in [2]; 0.0743 µM (active) in assay [3]; 0.0833 µM (active) in assay [4]; 0.611 µM (active) in [5]; 0.209 µM (active) in assay [6]. Besides, the Potency is 3.72 µM (active) in [7]; 1.05 µM (active) in [8]; 0.681 µM (active) in [9]; 0.187 µM (active) in [10]; 0.469 µM (active) in assay [11]; 7.69 µM (active) in assay [12]. Besides, the values for the Potency in assay [13], in assay [14] and in assay [15] were 7.43 µM (active), 0.306 µM (active) and 0.418 µM (active), respectively.
Take `Cc1cc(Nc2cc(N3CCN(C)CC3)nc(Sc3ccc(NC(=O)C4CC4)cc3)n2)n[nH]1`: the Potency is 0.93 µM (active) in assay [16]; 11.8 µM (active) in assay [3]; 0.418 µM (active) in assay [4]; 0.935 µM (active) in assay [6]; 21.5 µM (active) in assay [9]; 20.9 µM (active) in assay [10]. The Potency was 0.105 µM (active) in assay [11], 21.7 µM (active) in assay [12], 16.6 µM (active) in assay [13] and 6.85 µM (active) in assay [14]. Besides, the Potency entry in assay [5] and in [8] was “inactive” throughout.
Consider `Nc1nccc(Oc2ccc(NC(=O)c3c[nH]cc(-c4ccc(F)cc4)c3=O)cc2F)c1Cl`, for which the Potency in assay [1] is 14.8 µM (active); in assay [2], 0.132 µM (active); in assay [3], 5.9 µM (active); in assay [4], 2.35 µM (active); in assay [5], 2.17 µM (active); in [6] it was 1.05 µM (active). In addition, the Potency in [8] is 18.7 µM (active); in assay [9] it was 6.81 µM (active); in assay [10], 14.8 µM (active); in assay [11], 1.18 µM (active); in [12], 13.7 µM (active); in assay [13], 18.7 µM (active). Also, the Potency in assay [14] was 7.69 µM (active); in [15], 26.4 µM (active).
In the case of `COc1cc2c(Nc3ccc(NC(=O)c4ccccc4)cc3)ncnc2cc1OCCCN1CCOCC1`, the Potency in assay [16] was 3.7 µM (active); in assay [2], 5.26 µM (active); in assay [3], 14.8 µM (active); in assay [5] it was 30.6 µM (active); in assay [6], 18.7 µM (active); in assay [10] it was 26.4 µM (active). In addition, the Potency is 0.743 µM (active) in [11], 27.3 µM (active) in assay [14] and 33.2 µM (active) in assay [15].

Values taken from PubChem BioAssay (NCATS).
